# According to PubChem BioAssay:
# The source made the active and inactive calls.
# Tests used:
# [1] = binders of probe aFSTL3 on microarray, primary screen, stem cell growth factor project, biochemical, small-molecule microarray, fluorescence 635/667 (AID 1064); details: higher = more signal;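 further: measures binding of the biotinylated anti-FSTL3 antibody to printed compounds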
# [2] = binders from COS7 lysate, DM2A8 probe, primary screen, torsin A project, cell lysate, small-molecule microarray, fluorescence 635/667 (AID 1065); details: higher = more signal, COS7 lysate expressing mutant human TOR1A
# [3] = binders of probe aFGF2 on microarray, primary screen, stem cell growth factor project, biochemical, small-molecule microarray, fluorescence 635/667 (AID 1067); details: higher = more signal;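 further: measures binding of biotinylated aFGF2 protein to printed compounds on slides; z-score merges feature fluorescence and signal-to-noise across triplicate slides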
# [4] = binders of probe aFGF10 on microarray, primary screen, stem cell growth factor project, biochemical, small-molecule microarray, fluorescence 635/667 (AID 1071); details: higher = more signal;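 further: score merges 667 nm spot intensity and signal to noise from triplicate slides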
# [5] = target: Neurogenic locus notch homolog protein 2 (Homo sapiens) (UniProt Q04721); experiment: Notch2 binders on small-molecule microarrays, primary screen, biochemical, small-molecule microarray, 635 nm fluorescence, stem cell growth factors (AID 1073); details: Notch2 binding, higher = more signal
# [6] = target: Pro-neuregulin-1, membrane-bound isoform (Homo sapiens) (UniProt Q02297); experiment: NRG1 binders on small-molecule microarrays, primary screen, psychiatric disease protein project, biochemical, small-molecule microarray, fluorescence 635/667 (AID 1075); details: NRG1 binding, 635 nm fluorescence, higher = more signal;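 further: score combines 667 nm spot fluorescence with signal to noise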
# [7] = test system: Neuregulin-1 EGF-like domain; experiment: binders of neuregulin-1 EGF-like domain, primary screen, biochemical, small-molecule microarray, 635 nm fluorescence (AID 1081); details: small-molecule microarray binding, higher = more signal;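 further: binding of the protein to compounds printed on small-molecule microarray slides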
# [8] = FRG1 promoter luciferase signal modulators, primary screen, FRG1 inhibition for FSHD, cell-based, C2C12 myotubes, firefly/Renilla luciferase, luminescence (AID 1084); details: higher = more signal, called active from +8 up or from −8 down
# [9] = binders of probe aFST on microarray, primary screen, stem cell growth factor project, biochemical, small-molecule microarray, fluorescence 635/667 (AID 1086); details: higher = more signal;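 further: score merges 667 nm fluorescence with signal-to-noise of each printed compound spot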
# [10] = binders of probe aHhip on microarray, primary screen, stem cell growth factor project, biochemical, small-molecule microarray, fluorescence 635/667 (AID 1087); details: higher = more signal;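 further: score merges spot fluorescence at 667nm with spot signal to noise ratio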
# Chain of Pro-neuregulin-1, membrane-bound isoform (Homo sapiens) (Q02297 whole entry, looked up, the tested form may be a part, canonical isoform): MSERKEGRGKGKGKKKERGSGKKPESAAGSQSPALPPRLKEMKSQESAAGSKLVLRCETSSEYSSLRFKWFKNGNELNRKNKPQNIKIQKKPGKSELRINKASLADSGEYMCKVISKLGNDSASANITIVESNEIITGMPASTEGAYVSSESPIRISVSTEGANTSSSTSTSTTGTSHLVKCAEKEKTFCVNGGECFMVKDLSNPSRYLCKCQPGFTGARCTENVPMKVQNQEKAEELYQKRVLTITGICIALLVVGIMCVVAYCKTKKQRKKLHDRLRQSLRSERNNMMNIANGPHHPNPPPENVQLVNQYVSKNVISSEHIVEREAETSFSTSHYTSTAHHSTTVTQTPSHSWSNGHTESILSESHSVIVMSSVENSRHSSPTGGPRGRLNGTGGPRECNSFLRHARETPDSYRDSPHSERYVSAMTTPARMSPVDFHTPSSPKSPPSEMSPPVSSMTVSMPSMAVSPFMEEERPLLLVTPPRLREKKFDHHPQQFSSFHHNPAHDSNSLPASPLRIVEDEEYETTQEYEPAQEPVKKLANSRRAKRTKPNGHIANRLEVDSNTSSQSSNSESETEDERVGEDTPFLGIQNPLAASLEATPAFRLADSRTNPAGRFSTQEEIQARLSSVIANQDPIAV
# Chain of Neurogenic locus notch homolog protein 2 (Homo sapiens) (Q04721 whole entry, looked up, canonical isoform): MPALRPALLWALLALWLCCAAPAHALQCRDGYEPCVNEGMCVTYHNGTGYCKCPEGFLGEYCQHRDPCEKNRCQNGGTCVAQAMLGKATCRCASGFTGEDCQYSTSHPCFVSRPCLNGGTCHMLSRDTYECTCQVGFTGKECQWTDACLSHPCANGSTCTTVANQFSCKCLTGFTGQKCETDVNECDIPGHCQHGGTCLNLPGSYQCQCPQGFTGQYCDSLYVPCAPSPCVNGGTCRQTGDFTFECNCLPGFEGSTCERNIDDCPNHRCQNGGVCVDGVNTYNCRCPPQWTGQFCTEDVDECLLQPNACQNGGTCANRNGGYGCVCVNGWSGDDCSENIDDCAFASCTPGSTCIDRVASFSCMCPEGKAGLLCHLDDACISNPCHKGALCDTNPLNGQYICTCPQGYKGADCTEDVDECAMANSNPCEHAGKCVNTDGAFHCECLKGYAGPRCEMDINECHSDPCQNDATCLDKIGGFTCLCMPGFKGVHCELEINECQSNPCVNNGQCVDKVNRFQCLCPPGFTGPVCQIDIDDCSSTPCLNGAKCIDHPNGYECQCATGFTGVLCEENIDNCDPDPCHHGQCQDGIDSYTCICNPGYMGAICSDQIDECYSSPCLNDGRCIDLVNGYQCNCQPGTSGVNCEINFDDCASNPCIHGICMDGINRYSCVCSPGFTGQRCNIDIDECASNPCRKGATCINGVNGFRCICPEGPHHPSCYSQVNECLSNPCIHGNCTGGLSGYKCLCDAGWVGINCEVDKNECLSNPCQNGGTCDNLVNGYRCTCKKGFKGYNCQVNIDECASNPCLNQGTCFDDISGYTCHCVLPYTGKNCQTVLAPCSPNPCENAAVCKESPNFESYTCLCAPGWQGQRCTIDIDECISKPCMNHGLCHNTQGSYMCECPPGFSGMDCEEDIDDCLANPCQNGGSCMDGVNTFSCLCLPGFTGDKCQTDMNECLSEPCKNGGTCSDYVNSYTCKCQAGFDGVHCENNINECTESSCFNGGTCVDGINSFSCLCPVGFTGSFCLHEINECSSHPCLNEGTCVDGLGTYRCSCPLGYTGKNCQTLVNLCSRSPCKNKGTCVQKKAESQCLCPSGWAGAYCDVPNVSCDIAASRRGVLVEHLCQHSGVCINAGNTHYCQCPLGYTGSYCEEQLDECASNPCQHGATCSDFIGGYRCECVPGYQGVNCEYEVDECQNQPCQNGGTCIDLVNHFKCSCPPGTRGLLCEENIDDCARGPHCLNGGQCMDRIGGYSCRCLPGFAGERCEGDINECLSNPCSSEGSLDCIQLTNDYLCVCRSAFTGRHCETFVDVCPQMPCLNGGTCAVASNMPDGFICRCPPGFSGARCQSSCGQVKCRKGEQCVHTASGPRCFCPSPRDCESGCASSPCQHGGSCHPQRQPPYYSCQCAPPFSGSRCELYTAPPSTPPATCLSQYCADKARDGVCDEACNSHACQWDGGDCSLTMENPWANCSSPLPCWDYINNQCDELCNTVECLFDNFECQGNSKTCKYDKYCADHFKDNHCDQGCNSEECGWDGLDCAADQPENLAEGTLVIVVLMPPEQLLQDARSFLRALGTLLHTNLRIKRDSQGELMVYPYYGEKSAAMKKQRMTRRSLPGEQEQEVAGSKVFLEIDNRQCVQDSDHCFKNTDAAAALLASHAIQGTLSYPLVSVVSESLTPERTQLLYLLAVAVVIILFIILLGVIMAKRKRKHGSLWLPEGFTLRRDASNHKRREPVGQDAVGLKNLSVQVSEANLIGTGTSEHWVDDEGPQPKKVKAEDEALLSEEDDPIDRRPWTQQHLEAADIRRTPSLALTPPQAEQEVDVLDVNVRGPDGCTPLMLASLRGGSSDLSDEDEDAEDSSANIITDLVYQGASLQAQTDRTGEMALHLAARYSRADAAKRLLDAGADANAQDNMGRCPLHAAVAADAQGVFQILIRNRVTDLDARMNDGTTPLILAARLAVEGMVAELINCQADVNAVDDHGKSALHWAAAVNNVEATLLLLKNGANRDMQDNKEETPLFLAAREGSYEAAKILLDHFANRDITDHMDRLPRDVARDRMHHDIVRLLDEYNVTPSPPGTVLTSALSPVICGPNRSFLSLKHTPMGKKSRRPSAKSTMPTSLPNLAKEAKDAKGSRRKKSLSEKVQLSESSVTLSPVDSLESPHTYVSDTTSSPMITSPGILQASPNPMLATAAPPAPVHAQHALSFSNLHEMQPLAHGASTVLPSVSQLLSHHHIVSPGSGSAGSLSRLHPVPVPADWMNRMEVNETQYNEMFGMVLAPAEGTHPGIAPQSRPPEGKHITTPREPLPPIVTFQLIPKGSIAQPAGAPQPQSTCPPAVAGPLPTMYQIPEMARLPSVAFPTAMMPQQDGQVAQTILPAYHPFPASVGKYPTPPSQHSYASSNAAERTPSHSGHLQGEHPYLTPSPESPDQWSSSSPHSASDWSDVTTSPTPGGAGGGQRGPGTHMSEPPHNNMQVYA
Structure (SMILES),composite z-score [1],composite z-score [2],composite z-score [3],composite z-score [4],composite z-score [5],composite z-score [6],composite z-score [7],z-score [8],composite z-score [9],composite z-score [10]
CN(C)c1ccc(C(O)C2C=CC3C(=O)N(c4ccccc4)C(=O)C3N2Nc2ccccc2F)cc1 (stereo not given),0.357,-0.159,-0.0422,0.208,1.46,0.86,1.25,3.64 (inactive),0.957,-0.212
O=C1C2=CC[C@H]3C(=O)N(Cc4ccc5c(c4)OCO5)C(=O)[C@H]3[C@H]2[C@H](O)[C@@H]2O[C@H]12,-0.319,0.295,-0.141,0.375,0.617,-0.149,-0.0029,0.593 (inactive),0.407,-0.308
CCOC(=O)NN=C1C[C@@H](O)[C@@H](O)[C@@H]2[C@@H]3C(=O)N(C4CCCCC4)C(=O)[C@@H]3CC[C@@H]12,-0.236,0.584,-0.194,0.469,0.489,-0.123,-0.424,-0.371 (inactive),0.554,-0.132
CCOC(=O)[C@H](Cc1ccccc1)NC(=O)CCC1CC(OC(=O)NCc2ccc3c(c2)OCO3)CC2(CCCC(COC(=O)NCC3CCCCC3)O2)O1 (stereo not given in full),-0.632,0.247,-0.0775,0.256,1.19,0.306,1.04,1.2 (inactive),1.27,-0.0994
CO[C@H]1COC(=O)[C@@H]2CCCN2C(=O)[C@@H](C)COC(=O)CC=C[C@@H]1C,-0.553,1.69,-0.118,0.624,0.0761,-0.446,0.997,0.36 (inactive),0.107,-0.249
CCCNC(=O)OC[C@H]1O[C@H](CCON=C2[C@H]3CCn4c(=O)n(-c5ccccc5)c(=O)n4[C@H]3[C@H](O)[C@@H]3O[C@H]23)C=C[C@@H]1Oc1ccc(OC)cc1,-0.362,0.447,-0.0885,0.406,0.774,-0.248,0.0894,-0.257 (inactive),0.214,-0.0994
[N-]=[N+]=Nc1ccccc1C[C@@]1(C(N)=O)N=C(c2ccc(OCCCO)cc2)O[C@@H]1c1ccccc1,1.57,0.49,0.0249,0.296,0.975,1.05,1.16,1.23 (inactive),0.784,-0.181
C=CCOC(=O)[C@H]1[C@@H]2C(=O)O[C@@H](c3ccccc3)[C@@H](c3ccccc3)N2[C@@H](c2ccc(OCCOC(=O)[C@H]3C[C@H]4C(=O)N5CCC[C@H]5C(=O)N4[C@H]3c3cccc(OCCO)c3)cc2)[C@]12C(=O)Nc1ccc(I)cc12,1.82,1.9,0.522,0.92,1.47,2.91,1.47,1.07 (inactive),2.63,0.794
COC(=O)[C@H](C)NC(=O)CCC1CC(OC(=O)NCCc2ccc(F)cc2)CC2(CCCC(COC(=O)NCCc3ccc(Cl)cc3)O2)O1 (stereo not given in full),-0.655,1.39,-0.0579,0.812,1.15,0.691,0.595,1.11 (inactive),0.393,-0.0672
Cc1cc2c(c(=O)o1)[C@H](O)[C@H]1O[C@H]1C2=O,0.0331,0.357,-0.175,0.118,0.749,-0.262,0.12,-0.924 (inactive),-0.0853,-0.0994
CO[C@H]1COC(=O)CC=C[C@H](C)[C@@H](NS(=O)(=O)c2ccc(C)cc2)COC(=O)CC=C[C@@H]1C,-0.599,0.871,-0.134,0.339,0.381,-0.425,-0.377,-1.15 (inactive),-0.197,-0.0994
O=C1[C@H]2[C@H]3[C@H](O)[C@H](O)CC(=NOCc4ccccc4)[C@H]3CC[C@H]2C(=O)N1c1cccc(Oc2ccccc2)c1,-0.602,0.154,-0.052,0.919,0.554,0.391,1.16,0.335 (inactive),0.4,0.0053
CC(CCN1CCCCc2nc(C)c(C)cc21)=NOC(C)CN1CCCCc2nc(C)c(C)cc21 (stereo not given),-0.275,1.93,-0.15,0.682,1.48,0.963,1.28,0.748 (inactive),0.907,0.0174
O=C1CCCC=C1C(O)CCOCc1ccccc1 (stereo not given),-0.149,0.858,-0.0753,0.0674,-0.175,-0.573,0.28,1.58 (inactive),-0.0364,-0.236
O=C1[C@H]2[C@H]3[C@H](O)[C@H](O)CC(=NOCc4ccccc4)[C@H]3CC[C@H]2C(=O)N1c1ccc(F)cc1F,-0.426,-0.0076,-0.0561,0.0471,-0.0497,0.757,0.106,0.131 (inactive),-0.314,-0.214
CC(C)(C)OC(=O)CC[C@]1(C(N)=O)COC(c2ccc(OCCCO)cc2)=N1,0.645,2.69,0.325,0.6,1.39,1.14,1.03,0.266 (inactive),1.19,0.462
CC(C)[C@@H](OCc1ccccc1)[C@H](C)C=NOC[C@@H](C)[C@H](OCc1ccccc1)C(C)C,-0.539,0.0717,-0.164,0.31,0.303,0.106,-0.44,-0.108 (inactive),-0.0889,-0.131
